This note sets out measurements from PubChem BioAssay (NCI).

Compounds without any hit were thinned out: in the full panel of roughly 83,000, 20% have a hit.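 48-hour exposure, single concentration, 96-well plates; percent growth endpoint where 0 means no net growth. Active: below 10.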 A number with no mark means an inactive call. Activity calls are given as the source filed them.

The test system of the test is MDA-MB-468 breast. Briefly: NCI-60 one-dose screen, 48 h (100 = growth as untreated, 0 = no growth, -100 = all killed). The note with it: 10 µM unless noted.
Regarding `CN1CCN(CCCOC(=O)c2c3c(n4ccccc24)C(=O)c2ncccc2C3=O)CC1`, the growth was 43.7%.

`COc1cc(C2=NN(C(C)=O)C(c3cccc(Nc4ccnc5cc(C(F)(F)F)ccc45)c3)C2)cc(OC)c1OC` (stereo not given): the growth was 50.5%.

Take `CCCOC(=O)Nc1nc2ccc(SCC)cc2s1`: the growth is 46.2%.

As to `CN(Cc1cnc2nc(N)nc(N)c2n1)c1ccc(C(=O)N[C@@H](CCc2nn[nH]n2)c2nn[nH]n2)cc1`, the growth is 52.8%.

With `Clc1ccc2c(NCCNc3nc(N4CCCCC4)nc4ccccc34)ccnc2c1`, the growth was -31.7% (active).

With `CS(=O)(=O)c1cccc(Nc2ncc3cc(-c4ccccc4Cl)ccc3n2)c1`, the growth is 13.1%.

Regarding `CN(C)c1ccc(C(=O)OCCCCCCl)cc1`, the growth was 95.3%.

`COc1ccc(/C=C/C(=O)c2ccc(NC(=O)CSc3nnc(-c4ccc(OC)cc4)n3-c3ccccc3)cc2)cc1`: the growth is 106%.

Regarding `Cc1ccc(C)c2c1C(=O)OC2=O`, the growth was 110%.

For `C#CCNC(=O)[C@H](Cc1ccccc1)NC(=O)[C@]12CC[C@@H](C(=C)C)[C@@H]1[C@H]1CC[C@@H]3[C@@]4(C)Cc5c([nH]c6ccccc56)C(C)(C)[C@@H]4CC[C@@]3(C)[C@]1(C)CC2`, the growth was 97.9%.

Take `CC1CCN(CCOc2ccc(CNc3ccc4nc(CCC5CCCCC5)[nH]c4c3)cc2)CC1`: the growth is 14.2%.

In the case of `O=C(c1ccncc1)N1N=C(c2ccc(Cl)cc2)CC1c1c[nH]c2ccccc12` (stereo not given), the growth was 102%.

In the case of `CCC(O)C(C)(C)C` (stereo not given), the growth is 115%.

Consider `Cc1nn(-c2ccc(F)cc2)c2ncnc(Nc3ccc(NC(=O)Nc4ccc(Cl)c(C(F)(F)F)c4)cc3)c12`, for which the growth was -2.58% (active).

Regarding `CC(=O)OC[C@H]1OC(Sc2sc(C(=O)c3ccc(Br)cc3)c(N)c2-c2nc3ccccc3s2)[C@H](OC(C)=O)[C@@H](OC(C)=O)[C@H]1OC(C)=O` (stereo not given in full), the growth was 91.9%.

Regarding `N#Cc1cccc(-c2ccc3c(c2)NC(=O)/C3=C\c2ccc[nH]2)c1`, the growth was -20.1% (active).

For the compound `O=C1Nc2ccccc2/C1=C\c1nc(-c2ccccc2)n2ccccc12`, the growth was -1.63% (active).

Turning to `COc1ccc(S(=O)(=O)c2ccc(C(N)=O)cc2)cc1NC(=O)c1[nH]c(C)c2c1CCCCC2=O`, the growth is 31.9%.

As for `CN1CCN(Cc2ccc(NC(=O)c3cncc(C#Cc4cnc5ccc(N6CCSCC6)nn45)c3)cc2C(F)(F)F)CC1`, the growth was -74.2% (active).

As for `CCCCCCCCCCCC[n+]1ccccc1` (tested in a mixture with another compound), the growth is -37.6% (active).

In the case of `COc1cc(C2C(C#N)=C(c3c[nH]c4ccccc34)Nc3nc(N)[nH]c(=O)c32)cc(OC)c1OC` (stereo not given), the growth was 13.2%.

`O=C(CCCOc1ccc(Br)cc1)Nc1ncc(Cc2ccc(F)cc2)s1`: the growth was 57%.

Take `N#Cc1ccc(O)c(C2=NCC(c3ccccc3)O2)c1` (stereo not given): the growth was 32.3%.

With `CN1C(=O)[C@H]2c3c1cccc3[C@@]13NC(=O)O[C@H]1[C@H](CCC3(C)C)C2(C)C`, the growth is 78.6%.

On to `CCSCC1CC(O)(c2ccccc2)C(c2ccccc2)C(c2ccc(F)cc2)O1` (stereo not given), for which the growth is -18% (active).

In the case of `COc1cccc(-c2nc3sccn3c2-c2ccnc(NCCNS(=O)(=O)c3cccc(Cl)c3)c2)c1`, the growth was 42.4%.

Take `COc1cc(-c2nn(C(C)(C)C)cc2-c2ccnc(NCCCNS(=O)(=O)c3ccc(Cl)cc3)n2)ccc1Cl`: the growth is 63.7%.

Turning to `COc1ccc(C(O)c2cc3c(N)c(C(=O)Nc4cccc(Br)c4C)sc3nc2C)cc1` (stereo not given), the growth is 7.52% (active).

Regarding `Cc1ccc(Cl)cc1NC(=O)CCl`, the growth was 73.5%.

`COc1ccc(/C=C/C(=O)c2ccc(-n3cc(CN4CCN(c5cc6c(cc5F)c(=O)c(C(=O)O)cn6C5CC5)CC4)nn3)cc2)cc1OC`: the growth was -7.19% (active).

For the compound `c1ccc(-c2nc3sc(-c4ccccc4)cn3n2)cc1`, the growth is 85.2%.

For the compound `CC(C)(O)c1cncc(-c2ccc3ncnc(N4CCc5cc(F)c(Cl)cc54)c3c2)c1`, the growth is -36% (active).

In the case of `COc1ccc(-n2nc(C(=O)Nc3ccc(F)cc3)nc2-c2cc(OC)c(OC)c(OC)c2)cc1`, the growth is 91.9%.

Consider `COc1ccc(-c2nc3sccn3c2/C=C/C(=O)c2cc(OC)c(OC)c(OC)c2)cc1`, for which the growth is 53.6%.

In the case of `O=C(CNc1nc(-c2cccc([N+](=O)[O-])c2)cs1)Nc1cccc(Cl)c1`, the growth is 98%.

In the case of `O=CNc1ccc2c(c1)Cc1cccc(NC=O)c1-2`, the growth is 14.5%.

For the compound `Cc1cc(N2CCCCC2)nc(NC2CCCC(Nc3ccnc4cc(Cl)ccc34)C2)n1` (stereo not given), the growth is -77.6% (active).

With `O=C(NC1CCCCCC1)c1ccc2c(=O)n3c(nc2c1)CCCCC3`, the growth was 81.2%.

As to `c1ccc2[nH]c(-c3ccc(-c4nccc5c4[nH]c4ccccc45)cc3)nc2c1`, the growth was 44.8%.

In the case of `CC1CCN(Cc2ccc(NC(=O)c3cc4ccc5cccnc5c4[nH]3)cc2)CC1`, the growth was 21%.
